The results in this text go back to PubChem BioAssay (NCATS).

Molecules are shown by their SMILES. Results filed as inconclusive are left out. Active and inactive are the calls of the source. The call rests on the fitted dose curve; in most records, active means well fitted cell-killing curve with a large enough effect; inconclusive means small, poorly fitted or top-dose-only effect, or effect the other way; inactive means flat fitted curve, though single readings scatter.

Assay in all cases: Primary qHTS to identify gynecologic anti-cancer compounds using libraries of approved drugs and bioactive compounds (AID 1345084); further: nearly all actives have a fitted effect of over 55% in size
One assay concerns HeLa. Conditions: Gynecologic cancer cell panel viability, ATPlite luminescence, 48 h; series mostly up to 57.5 µM. The procedure, abridged: (§1)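 Five-point cytotoxicity, 48 h drug exposure at 37 C, 5% CO2, on cells seeded 16 h beforehand. ATP content read by ATPlite luminescence.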
The test system of the next assay is Hek293T. The settings on record: Gynecologic cancer cell panel viability, ATPlite luminescence, 48 h, control line for the selectivity index; series mostly up to 57.5 µM. The procedure, abridged:
as §1
(Cellular ATP, detected with luciferase, serves as a proxy for viable cell number.)

For another assay, the system named is JEG-3. The settings on record: Gynecologic cancer cell panel viability, ATPlite luminescence, 48 h; series mostly up to 57.5 µM. The procedure, abridged:
as §1

Another assay concerns OV90. Conditions: Gynecologic cancer cell panel viability, ATPlite luminescence, 48 h; series mostly up to 57.5 µM. The procedure, abridged:
as §1

A further assay deals with PA-1. Conditions: Gynecologic cancer cell panel viability, ATPlite luminescence, 48 h; series mostly up to 57.5 µM. An outline of the steps: as §1
The test system of the next assay is SKOV3. Conditions: Gynecologic cancer cell panel viability, ATPlite luminescence, 48 h; series mostly up to 57.5 µM. An outline of the steps: as §1
A further assay has as its system CASKI. Conditions: Gynecologic cancer cell panel viability, ATPlite luminescence, 48 h; series mostly up to 57.5 µM. An outline of the steps:
as §1

For the next assay, the system named is Es-2. The settings on record: Gynecologic cancer cell panel viability, ATPlite luminescence, 48 h; series mostly up to 57.5 µM. An outline of the steps:
as §1

For a further assay, the system named is Tov-21-G. The settings on record: Gynecologic cancer cell panel viability, ATPlite luminescence, 48 h; series mostly up to 57.5 µM. The procedure, abridged: as §1
A further assay deals with Tov112D. Conditions: Gynecologic cancer cell panel viability, ATPlite luminescence, 48 h; series mostly up to 57.5 µM. An outline of the steps: as §1
Potency means the concentration at half of the fitted maximal effect.

As for `O=C(N/N=C/c1ccc([N+](=O)[O-])o1)c1ccc(O)cc1`, the Potency entry with HeLa and with JEG-3 was “inactive” each time. For the same compound, the Potency with Hek293T was 25.1 µM (active); in the assay on OV90, 22.4 µM (active); with PA-1 it was 20 µM (active); with SKOV3, 14.1 µM (active).

As to `CC(C)n1c(/C=C/[C@@H](O)C[C@@H](O)CC(=O)O)c(-c2ccc(F)cc2)c2ccccc21`, the Potency entry in the assay on CASKI, in the assay on Es-2, in the assay with Hek293T, in the assay with SKOV3 and in the assay on Tov-21-G was “inactive” each time. The Potency in the assay with OV90 is 8.91 µM (active).

As for `CCO[C@@H]1O[C@H](C(COCc2ccccc2)OCc2ccccc2)[C@H](OCc2ccccc2)[C@H]1O` (some centres not stated), the Potency entry in the assay with CASKI, in the assay on Hek293T, in the assay on JEG-3, with OV90, in the assay on PA-1 and in the assay on SKOV3 was “inactive” throughout. Besides, the Potency result in the assay on Tov-21-G and with Tov112D was “inactive” throughout.

With `O=C(NCCc1c[nH]c2ccccc12)c1cccnc1`, the Potency entry in the assay on CASKI, with HeLa, in the assay on Hek293T, with JEG-3, with PA-1 and in the assay on SKOV3 was “inactive” throughout. The Potency result with Tov-21-G and in the assay with Tov112D was “inactive” in each case.

Consider `CN1CCc2cccc3c2[C@H]1Cc1ccc(O)c(O)c1-3`, for which the Potency entry with CASKI, in the assay with Hek293T, with OV90 and in the assay with SKOV3 was “inactive” in each case.

With `CCCCCN=C(N)N/N=C/c1c[nH]c2ccc(OC)cc12`, the Potency in the assay on Tov112D was 35.5 µM (active).

`C[C@]12CCC(=O)C=C1C=C[C@@H]1[C@@H]2CC[C@@]2(C)[C@H]1CC[C@@]21CCC(=O)O1`: the Potency entry with Es-2, in the assay on HeLa, in the assay with Hek293T, in the assay with JEG-3, in the assay with OV90 and with PA-1 was “inactive” throughout. Besides, the Potency entry in the assay with SKOV3, with Tov-21-G and in the assay on Tov112D was “inactive” each time.

Take `CCCCc1cc2ccccc2c(OCCN(C)C)n1`: the Potency entry with Es-2, in the assay with HeLa, in the assay on Hek293T, in the assay on JEG-3, in the assay with PA-1 and in the assay on Tov-21-G was “inactive” each time. For the same compound, in the assay with Tov112D, the Potency entry was “inactive”.

Consider `CCCCCCCCCCCCCC[N+](C)(C)Cc1ccccc1`, for which the Potency in the assay with CASKI was 14.1 µM (active); with HeLa it was 25.1 µM (active); in the assay on SKOV3 it was 22.4 µM (active); with Tov-21-G it was 20 µM (active); with Tov112D, 14.1 µM (active).

As to `CCOC(=O)c1c(N)sc2c1CCN(Cc1ccccc1)C2`, the Potency entry in the assay with Es-2, in the assay with HeLa, in the assay with Hek293T, in the assay on JEG-3, with SKOV3 and in the assay with Tov-21-G was “inactive” throughout. Also, the Potency entry in the assay on Tov112D was “inactive”.

On to `NC(N)=NN=C(/C=C/c1ccc([N+](=O)[O-])o1)/C=C/c1ccc([N+](=O)[O-])o1`, for which the Potency in the assay on Es-2 is 31.6 µM (active); in the assay with HeLa, 22.4 µM (active); with OV90, 15.8 µM (active); in the assay with PA-1 it was 7.08 µM (active); in the assay on Tov-21-G it was 12.6 µM (active); with Tov112D, 17.8 µM (active).
